{"source": "the supplement of paper PMC10681739", "note": "Whole data set: some 2,700 sequences, median “arbitrary fluorescence units” near 4,100, cut for the highest 2% near 54,000. Only a selection was taken, and the highest values are over-represented in it overall.", "data": [{"target": "T1, ETS1 (UniProt P14921)", "T1 sequence": "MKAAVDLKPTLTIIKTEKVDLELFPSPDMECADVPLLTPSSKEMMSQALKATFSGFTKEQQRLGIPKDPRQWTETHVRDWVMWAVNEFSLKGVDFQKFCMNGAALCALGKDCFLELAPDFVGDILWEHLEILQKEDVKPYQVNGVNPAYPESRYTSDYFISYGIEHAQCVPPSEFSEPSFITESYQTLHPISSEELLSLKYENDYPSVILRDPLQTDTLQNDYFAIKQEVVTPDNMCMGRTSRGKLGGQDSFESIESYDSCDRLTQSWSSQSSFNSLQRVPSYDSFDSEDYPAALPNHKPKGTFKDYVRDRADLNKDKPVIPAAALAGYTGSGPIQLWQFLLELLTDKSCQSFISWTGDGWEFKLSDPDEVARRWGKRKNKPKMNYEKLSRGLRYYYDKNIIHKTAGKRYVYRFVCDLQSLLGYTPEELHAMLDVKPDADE", "test": "ETS1 binding intensity (PBM fluorescence) (arbitrary fluorescence units); higher = stronger binding", "settings": "ETS1 concentration 10 nM", "method": "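gcPBM on wild-type 36-bp genomic probes with two neighbouring ETS1 sites (4-24 bp apart). Recombinant human ETS1 (10 nM) was detected with anti-ETS1 antibody fluorescence. Values are medians over 3 replicate spots. The probes sit in constant array flanks that are not printed.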", "values": [{"sequence": "TGAGCGCCGTGCCTTCCGGGTTCCGCCCTCCTGGGT", "ETS1 binding intensity": 1430}, {"sequence": "GTAACAGGAAGAAAATAATTTACCACATCCTTTATT", "ETS1 binding intensity": 975}, {"sequence": "AACCACTTCCGGTGAGTAGCTTCTACTTCCGGAGAC", "ETS1 binding intensity": 135000}, {"sequence": "CGGCGGAAGGAGCGGGCGGCGTGAGCGCTTCCGCCG", "ETS1 binding intensity": 811}, {"sequence": "TATAAAACCATTTCCTTCTCTGGGAAATGAGATGTC", "ETS1 binding intensity": 3370}, {"sequence": "CCCGGTAGCCGCCGGAAAACTTCCGCCGAGACCGGA", "ETS1 binding intensity": 4420}, {"sequence": "TGAAGGCTTCCGCCAAGGTGAGGGGCTTCCTCTGGG", "ETS1 binding intensity": 9460}, {"sequence": "TATCTCCTTCCTGTGTAGCATTGACTTTCCTGTCAG", "ETS1 binding intensity": 14100}, {"sequence": "CCAAGCTGGTTTCCTCTCCGGTTTCCTCCGGGGTGG", "ETS1 binding intensity": 3800}, {"sequence": "CAACCGAAAACATCCCGTGCCGGAAGCGCGTCATCG", "ETS1 binding intensity": 4780}, {"sequence": "GTCACTTCCGGCAGCCGGAGGCAGCAGAGGAAGCCG", "ETS1 binding intensity": 71500}, {"sequence": "GGGGCCGGAAGCTTTCGGATAACAACTTCCGCTCGG", "ETS1 binding intensity": 20100}, {"sequence": "GGTCCGGAAACGGGACAGAAGGCCCACCTTCCTCCC", "ETS1 binding intensity": 8480}, {"sequence": "CCCACTTCCTGCCTCACCCTGAAGATCTTCCGGGCA", "ETS1 binding intensity": 56900}, {"sequence": "GACGGACACCCGTTTCCGCTTCCGGGTCACGCTTCT", "ETS1 binding intensity": 20900}, {"sequence": "AGGCAGGAAGTACCGCCTGATGCTCAGCTTCCGCTG", "ETS1 binding intensity": 9880}, {"sequence": "CTTCCCTGGTAACATCCGGCATCCTGGGGCTGCCAA", "ETS1 binding intensity": 18800}, {"sequence": "GATGACCTGCCATTTCCCCAGGAAAGCTGAGACCCC", "ETS1 binding intensity": 201}, {"sequence": "CGCGCCGGGTGTTTCCGCTACTTCCCTGCGGCGGGG", "ETS1 binding intensity": 7930}, {"sequence": "CTGTCACACAGGAAGACCACACAGGAAGACCAGGTG", "ETS1 binding intensity": 1320}, {"sequence": "TCTCGACTTCCGGTTCACCCAGCATTTCCTCTTCCC", "ETS1 binding intensity": 103000}, {"sequence": "AGTCACACAGGAAATGGAGCCAGGGGATGTGCTCAA", "ETS1 binding intensity": 14800}, {"sequence": "TTCCTCTCCTTTCCGCGAGACCTTCCGCGGTTATCC", "ETS1 binding intensity": 178}]}]}
